Myeloid diff 2: induction of myeloid progenitor differentiation, primary screen, cell-based, flow cytometry, MLPCN library. ER-HoxA9 myeloid progenitors, lysozyme-GFP differentiation. calls only at 10 µM. 360,000 tested, 1% active;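 active means normalized GFP-positive differentiation at or above the plate's own cutoff, the solvent-only control mean plus 3 SD; inconclusive means no clear call, values can overlap the other calls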;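 further: cells exposed to compound for four days before flow analysis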
AGP1-GFP MLPCN: modulators of AGP1-GFP expression in yeast TOR pathway, primary screen, cell-based, multiplex flow cytometry, S. cerevisiae, MLPCN library; 3 h; GFP as percent of DMSO wells; 320,000 tested, 0.02% active; GFP response vs DMSO, % at 10 µM;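 active means GFP response relative to DMSO above a set limit, near screen average plus 3 SD, cut at about 150% in these data; inconclusive means fewer than 70 cells counted for the yeast strain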;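 further: median GFP channel fluorescence of the gated AGP1 strain per well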
CIT2-GFP yeast: modulators of CIT2-GFP expression in yeast, primary screen, S. cerevisiae, GFP fusion, multiplex flow cytometry, MLPCN library | S. cerevisiae CIT2-GFP strain, 3 h; 100 means same as DMSO wells | GFP response vs DMSO, % at 10 µM | 320,000 tested, 0.065% active | AID 2029, 2009;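 active means GFP response relative to DMSO above a set limit, near the screen mean plus 3 SD, cut at about 150% in these data; inconclusive means Fewer than 70 cells measured for a yeast strain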;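 further: ratio of well median GFP fluorescence to mean of DMSO wells on the plate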
MEP2 TOR yeast: modulators of MEP2-GFP levels in yeast, primary screen, S. cerevisiae, multiplex flow cytometry, MLPCN library; S. cerevisiae MEP2-GFP strain, 3 h; 100% = DMSO control level; GFP response vs DMSO, % at 10 µM; 330,000 tested, 0.51% active; AID 2016, 2009;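 active means GFP response versus DMSO above a set limit, roughly screen mean plus 3 SD, cut at about 180% in these data; inconclusive means fewer than 70 cells counted for a yeast strain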;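 further: median GFP fluorescence of the barcode-gated MEP2-GFP cells per well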
RPL19A-GFP yeast: RPL19A-GFP expression modulators in yeast, primary screen, cell-based, S. cerevisiae, multiplex flow cytometry, MLPCN; S. cerevisiae RPL19A-GFP strain, 3 h; hits give low values; percent response vs DMSO, % at 10 µM; 330,000 tested, 0.3% active; AID 2025, 2009;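 active means percent response vs DMSO below 50%; inconclusive means fewer than 70 events counted for the yeast strain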;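 further: median channel GFP fluorescence of the barcoded RPL19A-GFP strain; lower means less RPL19A-GFP as with rapamycin TOR inhibition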
LAP4 TOR yeast: modulators of LAP4-GFP expression in yeast, primary screen, S. cerevisiae, multiplex flow cytometry, MLPCN library; 3 h; median GFP as percent of DMSO wells; GFP response vs DMSO, % at 10 µM; 320,000 tested, 0.34% active;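 active means GFP response vs DMSO above a set limit, about the screen mean plus 3 SD, cut at about 150% in these data; inconclusive means under 70 cell events counted for the yeast strain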
LAP4 cherry2: LAP4-GFP expression modulators in yeast, confirmation, cell-based, second cherry pick, flow cytometry. shares compounds with LAP4 TOR yeast. S. cerevisiae LAP4-GFP strain, 3 h. GFP response vs DMSO, % at 10 µM. 590 tested, 20% active. AID 2621, 2010;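 active means GFP signal as percent of the solvent control above about 150%, meaning raised reporter expression, limit read from the data; inconclusive means fewer than 70 cells counted in the well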
MEP2-GFP pick2: modulators of MEP2-GFP levels in yeast, confirmation, S. cerevisiae, flow cytometry GFP, second cherry picks; shares compounds with LAP4 TOR yeast; 590 tested, 10% active; GFP response vs DMSO, % at 10 µM; S. cerevisiae MEP2-GFP strain, 3 h;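 active means GFP signal above 150% of the solvent control wells, that is a rise of more than half; inconclusive means fewer than 70 yeast cells counted in the well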;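 further: median channel GFP fluorescence of all gated yeast cells per well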
RPL19A GFP CP2: RPL19A-GFP modulators in TOR pathway yeast, confirmation, cell-based, S. cerevisiae, flow cytometry, second cherry pick; shares compounds with LAP4 TOR yeast; S. cerevisiae RPL19A-GFP strain, 3 h; hits give low values; 100% means same as DMSO wells; GFP response vs DMSO, % at 10 µM; 590 tested, 3% active; AID 2623, 2010;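 active means under 65% GFP response relative to DMSO; inconclusive means yeast strain with under 70 measured events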;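 further: median GFP channel fluorescence per well over the all cells gate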
CIT2 GFP CP2: modulators of CIT2-GFP expression in yeast, confirmation, flow cytometry, second cherry pick, single plex | 590 tested, 8% active | S. cerevisiae CIT2-GFP strain, 3 h; DMSO control wells read 100% | GFP response vs DMSO, % at 10 µM | shares compounds with LAP4 TOR yeast | AID 2624, 2010;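 active means GFP response vs DMSO above about 150%, limit read from the data; inconclusive means fewer than 70 events counted for a yeast strain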;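 further: median green fluorescence per well over all gated yeast cells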
AGP1 GFP CP2: AGP1-GFP expression modulators, hit retest, confirmation, cell-based, flow cytometry, S. cerevisiae, cherry pick set 2 | shares compounds with LAP4 TOR yeast | 590 tested, under 10 active | percent response vs DMSO, % at 10 µM | S. cerevisiae AGP1-GFP strain, 3 h;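 active means over 150 percent of DMSO response; inconclusive means yeast strain measured with under 70 events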;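 further: median GFP channel fluorescence over all cells without mother daughter split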
Yeast autofluor: compound autofluorescence in yeast s288c, dose response, artefact control for yeast TOR pathway GFP screen, s288c strain; shares compounds with LAP4 TOR yeast; S. cerevisiae s288c, 520 nm autofluorescence, flow cytometry, 3 h; hits give high values; zero means same as solvent-only cells; fluorescence change (kMESF span) at 33 µM; 610 tested, under 10 active;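 active means fluorescence span over the dose series, or activity score, above about 33, limit read from the data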
Myeloid diff CP1: inducers of myeloid progenitor differentiation, confirmation, cell-based, GFP/Mac1 flow cytometry, cherry pick 01 | shares compounds with Myeloid diff 2 | ER-HoxA9 myeloid progenitors, GFP/Mac1 double-positive flow | calls only | 2,300 tested, 2% active;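 active means share of green or green-and-red cells above 9 and 9% in run 1 or 4 and 3% in run 2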
GFP autofluor: flagged as fluorescent in myeloid differentiation counter-screen | shares compounds with Myeloid diff 2 | fluorescence response, % (no concentration beside the values) | 2,300 tested, 7.4% active | ER-HoxA9 myeloid progenitors, no estrogen, GFP autofluorescence flow cytometry; vehicle wells 0%, positive control 100%;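 active means over 5% cells positive for green fluorescent reporter, or over 2% positive for both it and APC stain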
A number is an active result; n = inactive; u = inconclusive; x = no result shown; + = active, no number. An excerpt weighted towards active compounds, which were near 1.8% of everything screened.

SMILES	Myeloid diff 2	AGP1-GFP MLPCN	CIT2-GFP yeast	MEP2 TOR yeast	RPL19A-GFP yeast	LAP4 TOR yeast	Myeloid diff CP1	GFP autofluor	others
CN1CC2CN(Cc3ccccc3)S(=O)(=O)C2C1 (stereo unspecified)	n	x	x	x	x	x	x	x
O=c1c2ccccc2nc(/C=C/c2ccccc2F)n1-c1ccccc1O	n	n	n	n	n	n	x	x
C/C(=C\c1ccc(N(C)C)cc1)[N+](=O)[O-]	n	n	n	n	n	155	x	x	LAP4 cherry2=n;MEP2-GFP pick2=n;RPL19A GFP CP2=n;CIT2 GFP CP2=n;AGP1 GFP CP2=n
COc1ccc(/C=C2\C(=O)NC(=S)N(C)C2=O)cc1C	n	n	n	n	n	n	x	x
CCCCCCCCc1ccc(O)cc1	n	n	n	n	n	n	x	x
CC(C)OC(=O)c1c(N)n(Cc2ccco2)c2nc3ccccc3nc12	n	n	n	n	n	n	x	x
COc1ccc(Oc2cc(NC(=O)c3nn(C)cc3[N+](=O)[O-])cc([N+](=O)[O-])c2)cc1	n	n	n	n	n	n	n	n
COCCOC(=O)c1c(N)n(Cc2ccco2)c2nc3ccccc3nc12	n	n	n	n	n	n	n	n
O=C1NC(=S)N(c2ccc(F)cc2)C(=O)/C1=C/c1ccco1	x	n	n	n	n	n	x	x
CCCCCCCCn1sccc1=O	+	n	n	n	n	207	x	x	LAP4 cherry2=180;MEP2-GFP pick2=185;RPL19A GFP CP2=n;CIT2 GFP CP2=174;AGP1 GFP CP2=n;Yeast autofluor=n
CC(=O)N1CC(=O)Nc2ccc(Br)cc2C1c1ccc(F)cc1 (stereo unspecified)	n	n	n	n	n	n	x	x
O=c1c2ccccc2nc(/C=C/c2ccccc2O)n1-c1ccccc1O	+	n	n	n	n	n	n	59
CCN(CC)c1ccc(CNCCc2ccccc2F)cc1	n	n	n	n	n	n	x	x
O=C1NC(=O)N(Cc2ccc(F)cc2)C(=O)/C1=C/c1cccs1	n	n	n	n	n	170	x	x	LAP4 cherry2=196;MEP2-GFP pick2=n;RPL19A GFP CP2=n;CIT2 GFP CP2=n;AGP1 GFP CP2=n;Yeast autofluor=n
CC12CCC3C(CCC4CC(=O)C(C(O)C(F)(F)F)CC43C)C1CCC2O (stereo unspecified)	n	x	x	x	x	x	x	x
O=C(/C=C/c1ccc2c(c1)OCO2)c1c(O)n(CCC2=CCCCC2)c(=O)[nH]c1=O	n	n	n	n	n	n	n	n
Cc1ncoc1C(=O)NCC1=C(c2ccc(S(C)(=O)=O)cc2)C[C@@H]2CC[C@H]1N2CCOc1ccccc1	n	x	x	x	x	x	x	x
O=C1NC(=O)N(Cc2ccccc2Cl)C(=O)/C1=C/c1cccs1	n	n	n	n	n	n	x	x
COc1ccc(-c2ccc3c(c2)CN(C(=O)C(C)(C)C)Cc2cnnn2-3)cc1	n	x	x	x	x	x	x	x
C=C1C[C@]2(O)[C@@]3(C)CCC(=O)C(C)(C)C3=C(O)C(=O)[C@@]2(C)[C@@H]2C(=O)O[C@@](C)(C(=O)OC)C(=O)[C@@]12C	+	n	n	n	n	n	n	n
O=C1NC(=S)N(c2ccc(Cl)cc2)C(=O)/C1=C/N1CCN(C(=O)c2ccco2)CC1	n	n	n	n	n	n	n	n
CC1(C)C[C@H]2C=C(C=O)[C@]3(C=O)C[C@]3(C)[C@H]2C1	u	n	n	n	n	n	x	x	LAP4 cherry2=198;MEP2-GFP pick2=201;RPL19A GFP CP2=n;CIT2 GFP CP2=188;AGP1 GFP CP2=n;Yeast autofluor=n
COc1ccc(NC(=O)c2cn(CCC#N)nc2-c2cccc([N+](=O)[O-])c2)cc1	n	n	n	n	n	n	x	x
Cc1cccc(C(=O)NC(Oc2ccccc2)C(Cl)(Cl)Cl)c1 (stereo unspecified)	n	n	n	n	n	n	n	n
CC1(C)C(c2ccccc2)=NC(c2cccnc2)N1O (stereo unspecified)	+	n	n	n	n	n	n	n
O=C1NC(=O)C(=Cc2ccc(-c3ccc(Cl)cc3)o2)C(=O)N1	n	n	n	n	n	263	x	x	LAP4 cherry2=198;MEP2-GFP pick2=n;RPL19A GFP CP2=n;CIT2 GFP CP2=n;AGP1 GFP CP2=n;Yeast autofluor=n
O=C1NC(=O)C(=Cc2ccc(-c3ccc(S(=O)(=O)N4CCOCC4)cc3)o2)C(=O)N1	n	n	n	n	n	n	x	x
Cc1ccsc1/C=C1\C(=O)NC(=S)N(C)C1=O	n	n	n	n	n	n	x	x	LAP4 cherry2=n;MEP2-GFP pick2=n;RPL19A GFP CP2=n;CIT2 GFP CP2=n;AGP1 GFP CP2=n;Yeast autofluor=n
CC[C@H](C)/C=C(C)/C=C/C1=CC2=C(Cl)C(=O)[C@@](C)(OC(C)=O)C(=O)C2=CO1	n	n	n	n	28	n	x	x	LAP4 cherry2=n;MEP2-GFP pick2=n;RPL19A GFP CP2=29;CIT2 GFP CP2=n;AGP1 GFP CP2=n;Yeast autofluor=n
CC1(O)CCN2C(=O)CCc3cccc1c32 (stereo unspecified)	n	n	n	n	n	n	x	x

Assay outcomes as filed in PubChem.
